Laboratory results as given in PubChem BioAssay (EPA / NIEHS).
Several values for one entry are separate records, joined by “and”; a condition that tells them apart may be missing. Equal entries are not always repeated. Some structures have more than one record in an assay (separate samples or runs), and their calls can disagree. Activity calls are given as the source filed them. Rule for the calls: active = hit-call score of the fitted dose curve at least 0.9, where 1 is the maximum; inactive = score below 0.9.

Read-out: Vascular cell adhesion molecule 1 (VCAM1), VCAM1 (gene 7412)
Experiment: BSK_4H_VCAM1: BioMAP Diversity Plus: 4H Assay for Vascular cell adhesion molecule 1 (VCAM1) Biomarker Activity (AID 2283033)
Conditions: primary human endothelial cells (HUVEC); actives raise or lower the signal
Procedure: BSK_4H is a cell-based, multiplexed-readout assay that uses umbilical vein endothelium, a human vascular primary cell, with measurements taken at 24 hours after chemical dosing in a 96-well plate.BSK_4H_VCAM1 is an assay component measured in the BSK_4H assay. It measures VCAM-1 antibody related to regulation of gene expression using ELISA technology.Data from the assay component BSK_4H_VCAM1 was analyzed into 1 assay endpoint. This assay endpoint, BSK_4H_VCAM1, was analyzed with bidirectional fitting relative to DMSO as the negative control and baseline of activity. Using a type of binding reporter, gain or loss-of-signal activity can be used to understand changes in the signaling as they relate to the gene VCAM1. Furthermore, this assay endpoint can be referred to as a primary readout, because this assay has produced multiple assay endpoints where this one serves a signaling function. To generalize the intended target to other relatable targets, this assay endpoint is annotated to the cell adhesion molecules intended target family, where the subfamily is Immunoglobulin CAM.
The levels of cell surface (or secreted, indicated by the prefix "s") biomarker endpoints were measured by ELISA. Overt cytotoxicity to cells in confluent adherent cultures (all systems other than the BT system) was assessed by measuring total protein levels using sulforhodamine B (SRB) staining in parallel cultures at the time of biomarker measurements, indicated as SRB endpoints. For proliferation assays for adherent cell types, individual cell types are cultured at sub-confluence and relative cell numbers quantified by SRB staining at time points optimized for each system (48 h: 3C and CASM3C systems; 72 h: BT and HDF3CGF systems; 96 h: SAg system). SRB was performed by staining cells with 0.1% SRB after fixation with 10% TCA and reading wells at 560 nm.Viability and proliferation of PBMC (T cells) was quantified by Alamar Blue reduction for the SAg and BT systems. For PBMC viability (referred to as PBMC Cytotoxicity within the assay endpoint names), cells were plated (75,000/well in a 96-well plate) and then chemical samples added for 1 h before addition of activators, SEB and TSST-1 (20 ng/mL final concentration each). Cells were incubated for 90 h. Then, Alamar Blue (20 uL/well) (Invitrogen, Cat DAL1100) was added for 6 h, and the plates were read with a fluorescence microplate reader at 546/580 nm (excitation/emission). For PBMC proliferation, cells were plated and activated as above but incubated for only 16 h prior to addition of Alamar Blue. Plates were read after 6 h.

| Compound | outcome | AC50 |
| --- | --- | --- |
| Cc1cccnc1 | inactive |  |
| OC(C(F)(F)F)(C(F)(F)F)C(O)(C(F)(F)F)C(F)(F)F |  | 24.3 µM (active) and 30 µM (active) |
| COC(=O)/C=C\C(=O)OC |  | 17.7 µM (active) |
| CCCCCCC(O)CCCCCCCCCCC(=O)OC (stereo not drawn) | inactive |  |
| CCCCCCCCCC/C=C/C1CC(=O)OC1=O (stereo not drawn) | inactive |  |
| Cc1cc(-n2nc3ccc(Cl)cc3n2)c(O)c(C(C)(C)C)c1 | inactive |  |
| COc1ccc(C(=O)c2ccccc2O)c(O)c1 |  | 11.5 µM (active) and 14.2 µM (active) |
| O=[N+]([O-])c1cc(S(=O)(=O)Nc2ccccc2)ccc1Nc1ccccc1 | inactive | 27.2 µM (active) |
| O=C(C(=O)c1ccccc1)c1ccccc1 | inactive |  |
| Cc1c(C(N)=O)cc([N+](=O)[O-])cc1[N+](=O)[O-] | inactive |  |
| COc1cc(CNC(=O)CCCC/C=C/C(C)C)ccc1O | inactive |  |
| CCCCCCCCCCCCCCCCCC[N+](C)(C)C |  | 1.42 µM (active) |
| CCCCC(CC)COC(=O)C=Cc1ccc(OC)cc1 (stereo not drawn) |  | 5.26 µM (active) and 3.42 µM (active) |
| CC[N+](CC)(CC(=O)Nc1c(C)cccc1C)Cc1ccccc1 (tested in a mixture with another compound) | inactive |  |
| CN(C)Cc1cc(C(C)(C)C)c(O)c(C(C)(C)C)c1 | inactive |  |
| C1CN(CCOCCN2CCOCC2)CCO1 | inactive |  |
| CC(C)C1OCCN1CCOC(=O)NCCCCCCNC(=O)OCCN1CCOC1C(C)C (stereo not drawn) | inactive |  |
| CN(C)CCC(c1ccc(Cl)cc1)c1ccccn1 (stereo not drawn) |  | 0.756 µM (active) |
| CCCCCCCCCCC1CO1 (stereo not drawn) |  | 33.8 µM (active) |
| COc1ccccc1Oc1c(NS(=O)(=O)c2ccc(C(C)(C)C)cc2)nc(-c2ncccn2)nc1OCCO | inactive |  |
| CN(C)c1ccc(C(c2ccccc2)c2ccc(N(C)C)cc2)cc1 |  | 20 µM (active) |
| CCC(C)=NO | inactive |  |
| Sc1nc2ccccc2s1 | inactive |  |
| CC(C)CC(=O)CC(C)CC(C)C (stereo not drawn) |  | 39.2 µM (active) |
| CC[N+](CC)(CC(=O)Nc1c(C)cccc1C)Cc1ccccc1 | inactive |  |
| CCC[Si](OC(C)=O)(OC(C)=O)OC(C)=O | inactive |  |
| Oc1cccc2ccccc12 | inactive |  |
